From the supplement of paper PMC9950053
Structures can show the parent of a compound that is named as a salt.

These compounds were tested on Danio rerio larvae (5 dpf) (assay: startle (activity period 16 minus period 15, 20-s interval sound) minus DMSO control (percentage points); higher = stronger startle response than DMSO larvae). Details: 10 µM; exposure time: 3 h pre-incubation + 3 h imaging.
Experimental: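 Wild-type 5 dpf zebrafish larvae (n=48 per drug, 96-well plates, 28.5 °C) were exposed to Tocris FDA-approved library compounds at 10 µM (0.1% DMSO) for 3 h before and 3 h during imaging. Images were taken every 6 s during visual (moving coloured lines) and acoustic stimuli, and larvae were tracked with the DeepLabCut-based Z-LaP Tracker. Each behavioural measure is the treated-group mean minus the DMSO vehicle control mean (n=844), in percentage points. This mapping covers compounds with 4-character plate codes.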
`Cc1cccc([C@H](C)c2c[nH]cn2)c1C` [Dexmedetomidine hydrochloride] gave a startle of 9.98. Compound `CC(C)C[C@H]1C(=O)N2CCC[C@H]2[C@]2(O)O[C@](NC(=O)[C@@H]3C=C4c5cccc6[nH]c(Br)c(c56)C[C@H]4N(C)C3)(C(C)C)C(=O)N12` [Bromocriptine mesylate] has a startle of -8.86. Work on `CC(O)(CS(=O)(=O)c1ccc(F)cc1)C(=O)Nc1ccc(C#N)c(C(F)(F)F)c1` (stereo unspecified) [Bicalutamide] yielded a startle of 0.428. `N[C@@H]1C[C@H]1c1ccccc1` [Tranylcypromine hydrochloride] showed a startle of -9.63. Compound `CN1C[C@H](C(=O)N[C@]2(C)O[C@@]3(O)[C@@H]4CCCN4C(=O)[C@H](Cc4ccccc4)N3C2=O)C[C@@H]2c3cccc4[nH]cc(c34)C[C@H]21` [Dihydroergotamine mesylate] has a startle of 6.26. `O=c1[nH]c2ccccc2n1C1CCN(CCCC(c2ccc(F)cc2)c2ccc(F)cc2)CC1` [Pimozide] showed a startle of 0.33. Work on `COc1cc2c(cc1OC)C1CC(=O)C(CC(C)C)CN1CC2` (stereo unspecified) [Tetrabenazine] yielded a startle of -4.98. Compound `CCN(C)C(=O)Oc1cccc([C@H](C)N(C)C)c1` [Rivastigmine tartrate] has a startle of 5.22. Compound `C=C1C[C@@H]2[C@H](CC[C@]3(C)C(=O)CC[C@@H]23)[C@@]2(C)C=CC(=O)C=C12` [Exemestane] has a startle of 1.86. `C=CCN1C[C@H](C(=O)N(CCCN(C)C)C(=O)NCC)C[C@@H]2c3cccc4[nH]cc(c34)C[C@H]21` [Cabergoline] showed a startle of -9.97. `CC[C@@H](C(N)=O)N1CCCC1=O` [Levetiracetam] was tested, and the startle was 1.63.
